Source: the supplement of paper PMC8728848
About 410 targets per protein were measured; listed, in parts, are those with the strongest signals and a random draw of the rest.

Tests used:
Assay in all cases: glycan array binding signal (z-score within array); higher = stronger binding
Conditions in all cases: glycan notation: IUPAC condensed, linker removed
Gal6S(b1-4)Glc6S = target: Gal6S(b1-4)Glc6S
How it was run: (§1)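 Glycan array binding is given as a within-array Z-score, which can be read as non-binding when negative. The arrays, 3228 of them, came from the Consortium for Functional Glycomics database and were retained only where the protein sequence was available. Z-scores were averaged across arrays of the same protein sequence at different concentrations or buffers and across linkers.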

Gal6S(b1-4)GlcNAc = target: Gal6S(b1-4)GlcNAc
How it was run: as §1

GalNAc(a1-3)Gal = target: GalNAc(a1-3)Gal
How it was run: as §1

GalNAc(a1-3)GalNAc = target: GalNAc(a1-3)GalNAc
How it was run: as §1

GalNAc(b1-3)GalNAc = target: GalNAc(b1-3)GalNAc
How it was run: as §1

GalNAc(b1-4)Gal(b1-4)Glc = target: GalNAc(b1-4)Gal(b1-4)Glc
How it was run: as §1

Glc(b1-4)Glc = target: Glc(b1-4)Glc
How it was run: as §1

[1] = target: GlcNAc(a1-4)Gal(b1-4)GlcNAc
How it was run: as §1

[2] = target: GlcNAc(a1-4)Gal(b1-4)GlcNAc(b1-3)Gal(b1-4)GlcNAc(b1-3)Gal(b1-4)GlcNAc
How it was run: as §1

[3] = target: GlcNAc(a1-4)Gal(b1-4)GlcNAc(b1-3)Gal(b1-4)[Fuc(a1-3)]GlcNAc(b1-3)Gal(b1-4)[Fuc(a1-3)]GlcNAc
How it was run: as §1

[4] = target: GlcNAc(b1-3)Gal(b1-4)GlcNAc(b1-2)Man(a1-3)[GlcNAc(b1-3)Gal(b1-4)GlcNAc(b1-2)Man(a1-6)]Man(b1-4)GlcNAc(b1-4)[Fuc(a1-6)]GlcNAc
How it was run: as §1

[5] = target: GlcNAc(b1-4)GlcNAc(b1-4)GlcNAc
How it was run: as §1

[6] = target: GlcNAc(b1-4)[GlcNAc(b1-6)]GalNAc
How it was run: as §1

Kdn(a2-6)Gal(b1-4)GlcNAc = target: Kdn(a2-6)Gal(b1-4)GlcNAc
How it was run: as §1

[7] = target: Man(a1-2)Man(a1-3)[Man(a1-2)Man(a1-6)]Man
How it was run: as §1

[8] = target: Neu5Ac(a2-3)Gal(b1-3)GalNAc
How it was run: as §1

[9] = target: Neu5Ac(a2-3)Gal(b1-3)GalNAc(b1-4)[Neu5Ac(a2-8)Neu5Ac(a2-3)]Gal(b1-4)Glc
How it was run: as §1

[10] = target: Neu5Ac(a2-3)Gal(b1-3)GlcNAc(b1-3)GalNAc
How it was run: as §1

[11] = target: Neu5Ac(a2-3)Gal(b1-3)[Fuc(a1-4)]GlcNAc(b1-3)Gal(b1-3)[Fuc(a1-4)]GlcNAc
How it was run: as §1

[12] = target: Neu5Ac(a2-3)Gal(b1-4)[Fuc(a1-3)]GlcNAc(b1-2)Man
How it was run: as §1

[13] = target: Neu5Ac(a2-3)Gal6S(b1-4)GlcNAc
How it was run: as §1

Neu5Ac(a2-6)Gal(b1-4)Glc = target: Neu5Ac(a2-6)Gal(b1-4)Glc
How it was run: as §1

[14] = target: Neu5Ac(a2-6)Gal(b1-4)GlcNAc(b1-2)Man(a1-3)[Neu5Ac(a2-6)Gal(b1-4)GlcNAc(b1-2)Man(a1-6)]Man(b1-4)GlcNAc(b1-4)GlcNAc
How it was run: as §1

[15] = target: Neu5Ac(a2-6)Gal(b1-4)GlcNAc(b1-2)[Neu5Ac(a2-6)Gal(b1-4)GlcNAc(b1-4)]Man(a1-3)[GlcNAc(b1-4)][Neu5Ac(a2-6)Gal(b1-4)GlcNAc(b1-4)Man(a1-6)]Man(b1-4)GlcNAc(b1-4)GlcNAc
How it was run: as §1

[16] = target: Neu5Ac(a2-6)Gal(b1-4)GlcNAc(b1-3)Gal(b1-3)GlcNAc
How it was run: as §1

[17] = target: Neu5Ac(a2-6)Gal(b1-4)GlcNAc(b1-3)Gal(b1-4)GlcNAc(b1-3)Gal(b1-4)GlcNAc(b1-2)Man(a1-3)[Neu5Ac(a2-6)Gal(b1-4)GlcNAc(b1-3)Gal(b1-4)GlcNAc(b1-3)Gal(b1-4)GlcNAc(b1-2)Man(a1-6)]GalNAc
How it was run: as §1

[18] = target: Neu5Ac(a2-6)Gal(b1-4)GlcNAc(b1-3)Gal(b1-4)GlcNAc(b1-6)[Gal(b1-3)]GalNAc
How it was run: as §1

[19] = target: Neu5Ac(a2-8)Neu5Ac(a2-3)Gal(b1-3)GalNAc(b1-4)[Neu5Ac(a2-8)Neu5Ac(a2-3)]Gal(b1-4)Glc
How it was run: as §1

[20] = target: Neu5Ac(a2-8)Neu5Ac(a2-8)Neu5Ac(a2-8)Neu5Ac(a2-3)[GalNAc(b1-4)]Gal(b1-4)Glc
How it was run: as §1

[21] = target: Neu5Gc(a2-3)Gal(b1-4)[Fuc(a1-3)]GlcNAc
How it was run: as §1

[22] = target: Neu5Gc(a2-6)Gal(b1-4)GlcNAc
How it was run: as §1

B1: Gal 10 (Homo sapiens), Q05315 (protein)
chain: MSLLPVPYTEAASLSTGSTVTIKGRPLVCFLNEPYLQVDFHTEMKEESDIVFHFQVCFGRRVVMNSREYGAWKQQVESKNMPFQDGQEFELSISVLPDKYQVMVNGQSSYTFDHRIKPEAVKMVQVWRDISLTKFNVSYLKR
Q: For B1, which “glycan array binding signal (z-score)” value (Gal6S(b1-4)Glc6S) is on record?
A: Its value is -0.014.

Q: What about the “glycan array binding signal (z-score)” value (Gal6S(b1-4)GlcNAc) of the same binder?
A: The value was -0.568.

Q: And the “glycan array binding signal (z-score)” value (GalNAc(a1-3)Gal)?
A: The value was -0.104.

Q: And the “glycan array binding signal (z-score)” value (GalNAc(a1-3)GalNAc)?
A: Its value is -0.834.

Q: And the “glycan array binding signal (z-score)” value (GalNAc(b1-3)GalNAc)?
A: The value was -0.693.

Q: What about the “glycan array binding signal (z-score)” value (GalNAc(b1-4)Gal(b1-4)Glc) of the same binder?
A: Its value is 2.27.

Q: And the “glycan array binding signal (z-score)” value (Glc(b1-4)Glc)?
A: The value was -0.17.

Q: What about the “glycan array binding signal (z-score)” value [1] of the same binder?
A: Its value is -0.744.

Q: What about the “glycan array binding signal (z-score)” value [2] of the same binder?
A: Its value is 0.459.

Q: And the “glycan array binding signal (z-score)” value [3]?
A: Its value is 3.48.

Q: What about the “glycan array binding signal (z-score)” value [4] of the same binder?
A: The value was -0.014.

Q: What about the “glycan array binding signal (z-score)” value [5] of the same binder?
A: The value was -0.449.

Q: And the “glycan array binding signal (z-score)” value [6]?
A: The value was -0.956.

Q: And the “glycan array binding signal (z-score)” value (Kdn(a2-6)Gal(b1-4)GlcNAc)?
A: Its value is 0.098.

Q: What about the “glycan array binding signal (z-score)” value [7] of the same binder?
A: The value was -0.68.

Q: What about the “glycan array binding signal (z-score)” value [8] of the same binder?
A: Its value is -0.079.

Q: What about the “glycan array binding signal (z-score)” value [9] of the same binder?
A: Its value is 0.255.

Q: And the “glycan array binding signal (z-score)” value [10]?
A: The value was -0.378.

Q: And the “glycan array binding signal (z-score)” value [11]?
A: Its value is 1.14.

Q: And the “glycan array binding signal (z-score)” value [12]?
A: The value was 2.57.

Q: And the “glycan array binding signal (z-score)” value [13]?
A: Its value is -0.415.

Q: What about the “glycan array binding signal (z-score)” value (Neu5Ac(a2-6)Gal(b1-4)Glc) of the same binder?
A: The value was -0.381.

Q: And the “glycan array binding signal (z-score)” value [14]?
A: Its value is 0.509.

Q: And the “glycan array binding signal (z-score)” value [15]?
A: The value was 2.9.

Q: What about the “glycan array binding signal (z-score)” value [16] of the same binder?
A: The value was -0.312.

Q: And the “glycan array binding signal (z-score)” value [17]?
A: The value was 3.41.

Q: And the “glycan array binding signal (z-score)” value [18]?
A: Its value is -0.176.

Q: What about the “glycan array binding signal (z-score)” value [19] of the same binder?
A: The value was -0.741.

Q: And the “glycan array binding signal (z-score)” value [20]?
A: Its value is 0.562.

Q: And the “glycan array binding signal (z-score)” value [21]?
A: Its value is 0.205.

Q: What about the “glycan array binding signal (z-score)” value [22] of the same binder?
A: Its value is -0.495.
